Among all 220,000 compounds or so, about 910 (0.41%) were called active. Only a selection was taken, and actives are over-represented in it overall. Measured potencies and affinities stand elsewhere. Unmarked numbers belong to inactive results.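 The calls were made as follows: active = primary inhibition above the hit cutoff, then over 50% inhibition at one or more dose response concentrations (cut at about 23% in these data, passing the limit was not always enough); inconclusive = conflicting primary data, or primary hits not chosen for dose response; inactive = low primary inhibition, or under 50% at every dose.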

Sequence of Aminopeptidase N (Plasmodium falciparum (isolate 3D7)) (O96935 whole entry, looked up): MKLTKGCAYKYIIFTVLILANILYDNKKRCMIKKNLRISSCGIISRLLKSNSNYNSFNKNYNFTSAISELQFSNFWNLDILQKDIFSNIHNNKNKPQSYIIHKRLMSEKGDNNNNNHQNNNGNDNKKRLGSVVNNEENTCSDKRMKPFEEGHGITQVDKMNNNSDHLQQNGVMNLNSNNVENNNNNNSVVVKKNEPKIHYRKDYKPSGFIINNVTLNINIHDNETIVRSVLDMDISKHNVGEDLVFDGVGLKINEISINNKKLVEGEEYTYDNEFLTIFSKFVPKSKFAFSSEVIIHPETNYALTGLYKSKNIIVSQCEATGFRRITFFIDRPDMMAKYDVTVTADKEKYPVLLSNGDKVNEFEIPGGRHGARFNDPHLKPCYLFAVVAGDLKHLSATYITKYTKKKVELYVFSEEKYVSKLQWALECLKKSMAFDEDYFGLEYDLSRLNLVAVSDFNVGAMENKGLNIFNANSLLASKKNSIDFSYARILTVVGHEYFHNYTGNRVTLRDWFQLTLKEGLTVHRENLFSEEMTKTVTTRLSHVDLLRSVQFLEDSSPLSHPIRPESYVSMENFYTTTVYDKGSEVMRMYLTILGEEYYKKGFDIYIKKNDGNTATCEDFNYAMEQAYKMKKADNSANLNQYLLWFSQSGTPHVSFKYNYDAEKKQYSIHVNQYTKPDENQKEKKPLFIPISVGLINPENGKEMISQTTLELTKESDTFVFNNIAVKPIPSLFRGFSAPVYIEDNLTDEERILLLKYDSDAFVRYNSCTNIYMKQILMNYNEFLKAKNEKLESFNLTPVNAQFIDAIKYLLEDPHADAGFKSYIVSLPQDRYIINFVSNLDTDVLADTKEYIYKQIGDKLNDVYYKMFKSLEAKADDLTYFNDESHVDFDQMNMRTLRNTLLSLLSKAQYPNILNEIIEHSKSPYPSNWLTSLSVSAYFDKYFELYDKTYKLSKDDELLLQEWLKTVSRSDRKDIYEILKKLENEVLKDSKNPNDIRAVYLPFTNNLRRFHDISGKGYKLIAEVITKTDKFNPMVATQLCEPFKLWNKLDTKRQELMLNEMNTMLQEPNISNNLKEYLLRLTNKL

This test concerns the target Aminopeptidase N (Plasmodium falciparum (isolate 3D7)) (UniProt O96935). As to the kind of experiment: P. falciparum M1AAP inhibitors, biochemical, fluorogenic H-Leu-NHMec substrate, 1536-well (AID 1445).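 Also: plate controls were DMSO full reaction for no effect and no enzyme background for full effect.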 The settings on record: recombinant M1AAP, H-Leu-NHMec fluorogenic kinetic assay; at 30 µM, stronger effect = higher value unless noted.
With `Cc1ccc(OCC(=O)NNC(=O)C(=O)NC(C)(C)C)cc1`, the inhibition was 13.2%.

Take `CC1=CC(c2ccccc2)n2nc(NS(=O)(=O)c3ccc(C)cc3)nc2N1` (stereo not drawn): the inhibition was 9.04%.

In the case of `O=C(c1c(Cl)cccc1Cl)N1CCCCCC1`, the inhibition is 4.43%.

Regarding `COc1cccc(NC(=O)C2CCCN2C(=O)Nc2cccc(F)c2)c1` (stereo not drawn), the inhibition was 14.7%.

For the compound `N=C1/C(=C\c2coc3ccccc3c2=O)C(=O)N=C2SC=CN12`, the inhibition is 52.2%.

As to `CC(=O)c1ccc(Sc2ccccc2N)c([N+](=O)[O-])c1`, the inhibition was 0.73%.

In the case of `CCOC(=O)C1(CCOc2ccccc2)CCN(Cc2cccc3nonc23)CC1`, the inhibition was 11.9%.

Take `O=C(N/N=C(\CC(=O)c1cccs1)C(F)(F)F)c1cccnc1`: the inhibition was 22.1%.

Regarding `CCOc1ccc(S(=O)(=O)Nc2cc(Cl)ccc2O)cc1`, the inhibition is 24.5% (active).

For `O=C(Cn1cnc2c(nnn2Cc2ccccc2)c1=O)c1ccc(Cl)cc1`, the inhibition was 2.57%.

Turning to `Cn1c(=O)c2c(nc(NCc3ccccc3)n2CC(=O)NCc2ccccc2)n(C)c1=O`, the inhibition was -6.75%.

As for `CC(=O)c1sc2nc(C)cc(C)c2c1N`, the inhibition is 3.82%.

As to `CCOP(=O)(OCC)c1nc(-c2ccc(Cl)cc2Cl)oc1N1CCCCC1`, the inhibition is 10.7%.

As for `Cc1cccc(C)c1NC(=O)CCCSc1nc2ccccc2s1`, the inhibition was -3.68%.

On to `O=C(Cc1cccs1)Nn1c(Cc2cccs2)nc2ccccc2c1=O`, for which the inhibition is 10.8%.

As to `Cc1ccc2c(c1)NCCO2`, the inhibition is 9.62%.

Regarding `Cc1ccc(S(=O)(=O)NC2=NCN(CCN3CCOCC3)CN2)cc1`, the inhibition was 2.01%.

Turning to `CCn1c(SCC(=O)NCC2CCCO2)nnc1-c1ccccc1` (stereo not drawn), the inhibition is 1.77%.

With `O=C(O)c1ccccc1C(=O)NNc1cccc(Cl)n1`, the inhibition was 0.28%.

`CCN(C(=O)CSc1n[nH]c(-c2cccs2)n1)C1CCS(=O)(=O)C1` (stereo not drawn): the inhibition was -0.17%.

For `COc1ccc(NC(=O)C2C3C=CC(C3)C2C(=O)NCc2ccccn2)c(OC)c1` (stereo not drawn), the inhibition was 25.6% (active).

Turning to `CCO[C@@H]1OC(C(=O)N2CCOCC2)=C[C@H](c2ccc(C(F)(F)F)cc2)[C@H]1CCCO`, the inhibition was 2.16%.

Take `Cc1cc(C)n2nc(N)c(N=Nc3ccc4c(c3)OCO4)c2n1`: the inhibition was -0.91%.

With `COc1cccc(OC)c1OCCCOc1ccc(C)cc1Br`, the inhibition was 3.98%.

In the case of `Cc1ccc(N2C(=O)c3ccc(C(=O)O)cc3C2=O)c(C)c1`, the inhibition is -3.18%.

Regarding `CN1CCN(Cc2oc(CO)cc(=O)c2O)CC1`, the inhibition was -1.32%.

For `O=C(CCN1CCN(C(=O)c2ccco2)CC1)Nc1ccc(F)cc1`, the inhibition is 1.29%.

Consider `COc1cc(NC(=O)c2cccs2)c(OC)cc1NC(=O)CCC(=O)Nc1cccc2ncccc12`, for which the inhibition was 16.7%.

On to `COc1ccc(/C(C)=N\Nc2nc(-c3ccc(Cl)cc3)cc(C(F)(F)F)n2)cc1OC`, for which the inhibition was -2.08%.

With `CCC(=O)NC(=S)Nc1c(C)cc(Br)cc1C`, the inhibition is 0.48%.

Regarding `CCOc1cccc(C(=O)NC(=S)Nc2cccnc2)c1`, the inhibition is 6.93%.

With `CCO/N=C(/C)c1c(O)cc(C(C)(C)C)n(-c2ccccc2)c1=O`, the inhibition is 1.22%.

With `COc1ccc(NC(=O)C2CCCN(S(=O)(=O)c3cccc4cccnc34)C2)cc1OC` (stereo not drawn), the inhibition was 28.4% (active).

Take `O=C(Nn1c(C2CC2)nc2ccccc2c1=O)c1ccco1`: the inhibition was 81.6% (active).

Take `O=C(COc1ccccc1)Nc1ccc([N+](=O)[O-])cc1`: the inhibition was 3.2%.

`Cc1ccc(NC(NC(=O)c2ccccc2[N+](=O)[O-])C(Cl)(Cl)Cl)cc1` (stereo not drawn): the inhibition was 7.36%.

For the compound `Cn1c(CSc2nc3ccccc3n2C)nc2ccccc21`, the inhibition is -4.15%.

As to `Cc1ccc(SCc2[nH]nc3c2C2(C(=O)N(C)c4ccccc42)C(C#N)=C(N)O3)cc1` (stereo not drawn), the inhibition was 5.03%.

`CN(C(=O)c1ccccc1NC(=O)C(F)(F)F)c1ccccc1`: the inhibition was 4.16%.

Turning to `O=C(CNC(=S)N(CCCN1CCOCC1)Cc1cccs1)NC1CCCC1`, the inhibition is 5.27%.

On to `Cc1ccc(Nc2nnc(SCC(=O)NC(Cc3c[nH]c4ccccc34)C(=O)O)s2)cc1` (stereo not drawn), for which the inhibition was 22%.

For `COc1cc2c(cc1OC)CN(C(=O)CSc1n[nH]c(N)n1)CC2`, the inhibition is 0.58%.

Turning to `CC(/C=C1\SC(=S)N(C(C(=O)O)C(C)C)C1=O)=C\c1ccccc1` (stereo not drawn), the inhibition is 14%.

Take `COc1ccc(-n2c(SCC(=O)Nc3cc(C)on3)nc3c([nH]c4ccccc43)c2=O)cc1`: the inhibition is 0.91%.

Consider `O=C(NCc1cccs1)C1CCC(CNS(=O)(=O)c2ccc(Br)s2)CC1` (stereo not drawn), for which the inhibition was -4.74%.

Regarding `O=C1Nc2ncccc2OC1CCO` (stereo not drawn), the inhibition was 1.94%.

On to `O=C(Nc1nccs1)c1csc2c1CCCC2`, for which the inhibition is 8.61%.

On to `O=C(O)COc1c(-c2ccco2)oc2ccccc2c1=O`, for which the inhibition was 9.28%.

In the case of `CC(=O)c1cccc(-n2nnnc2SCC(=O)Nc2cccc(NC(=O)c3ccco3)c2)c1`, the inhibition is 8.36%.

`Nc1nc(CSc2ncccn2)nc(Nc2ccccc2)n1`: the inhibition is -3.84%.

For `Cc1cc(C(=O)Nc2sc3c(c2C#N)CCCC3)no1`, the inhibition was 8.77%.

As to `O=S(=O)(Nc1nc2ccccc2nc1Nc1ccc2c(c1)OCO2)c1ccccc1`, the inhibition was 33.5%.

In the case of `CCCn1c2ccccc2c2nnc(SCC(=O)Nc3cc(C)on3)nc21`, the inhibition was 10.3%.

Regarding `CCOC(=O)CC(NC(C)=O)c1ccc([N+](=O)[O-])cc1` (stereo not drawn), the inhibition is 2.95%.

With `COc1ccc(C2NC(=S)NC(C)=C2C(=O)N2CCOCC2)cc1` (stereo not drawn), the inhibition was 0.92%.

As for `Nc1ccc2nc(-c3ccccc3)sc2c1`, the inhibition was 33.2%.

Turning to `O=[N+]([O-])c1cccc(-c2ccc(/C=N/NC(=S)Nc3ccccc3)o2)c1`, the inhibition was 2.03%.

Turning to `COc1ccc(/C=N/NC(=S)Nc2ccccc2)cc1COc1ccc(Br)cc1`, the inhibition was 5.9%.

In the case of `N#C/C(=C(/O)c1cccs1)c1nc2ccccc2[nH]1`, the inhibition is 1.8%.

On to `CCOC(=O)NNS(=O)(=O)c1cc(Br)ccc1Br`, for which the inhibition was -1.42%.

Consider `Cc1c(C)c2cc(Cl)c(O)c(CN(C)C)c2oc1=O`, for which the inhibition was 14.8%.

Turning to `O=C(CSc1nnc(CCc2nc3ccccc3[nH]2)n1-c1ccccc1)NCc1ccccc1`, the inhibition was -1.21%.

Take `CSc1nnc(C)c(=O)n1COC(=O)COc1ccccc1`: the inhibition was 0.02%.

As usually defined, the inhibition is the drop in the measured response relative to a control, in per cent.
